Experimental data as given in PubChem BioAssay AID1159580 (chemical genetic matrix, 2015).
Out of some 5,500 compounds screened, about 2,000 (36%) were called active. Inconclusive results (about 18%) are left out. Cut-off read from the data, not from the text of the source: active = normalized growth mostly below about 0.91 (no sharp cut-off); inconclusive = no clear call, values can overlap the other calls; inactive = mostly above about 0.92. This is one part of the list.

Experiment: chemical genetic growth profiling, strain panel (AID 1159580);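 note: tested at 20 µM; growth read once vehicle control cultures reached saturation at 30 °C; 1 = growth at the plate median or of vehicle wells; lower values mean less growth of the strain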
Settings: S. cerevisiae deletion strains, growth OD
[1] = locus YAL013W, strain DEP1, hits give low values
[2] = locus YGR229C, strain SMI1, hits give low values
[3] = locus YJR075W, strain HOC1, hits give low values
[4] = locus YNL322C, strain KRE1, hits give low values
[5] = locus YPL055C, strain LGE1, hits give low values

Measured: normalized growth

COc1ccc(OC)c(S(=O)(=O)Oc2ccc(C#N)cc2)c1
inactive: [1] 0.997 | locus YBR229C, strain ROT2, hits give low values 0.994 | locus YCL061C, strain MRC1, hits give low values 1.02 | locus YDL101C, strain DUN1, hits give low values 0.984 | locus YDL134C, strain PPH21, hits give low values 1.01 | locus YDR150W, strain NUM1, hits give low values 0.98 | locus YEL061C, strain CIN8, hits give low values 0.956 | locus YGR078C, strain PAC10, hits give low values 0.994 | [2] 0.968 | locus YHR030C, strain SLT2, hits give low values 0.937 | locus YHR087W, strain rtc3, hits give low values 0.968 | locus YJR043C, strain POL32, hits give low values 0.981 | [3] 1 | locus YLR039C, strain RIC1, hits give low values 1.09 | locus YLR058C, strain SHM2 (second series), hits give low values 0.992 | locus YLR085C, strain ARP6, hits give low values 0.93 | locus YLR262C, strain YPT6, hits give low values 1.09 | locus YML094W, strain GIM5, hits give low values 0.981 | locus YMR219W, strain ESC1, hits give low values 1.01 | locus YMR263W, strain SAP30, hits give low values 0.992 | locus YNL128W, strain TEP1, hits give low values 1 | locus YNL153C, strain GIM3, hits give low values 0.977 | locus YNL298W, strain CLA4 (second series), hits give low values 0.972 | [4] 1 | locus YNR030W, strain Alg12, hits give low values 0.973 | [5] 0.961 | locus YPL241C, strain CIN2, hits give low values 0.987 | locus YPR135W, strain CTF4, hits give low values 0.924

NNC(N)=O
inactive: [1] 1.03 | locus YAL040C, strain CLN3, hits give low values 1.01 | locus YCL061C, strain MRC1 (second series), hits give low values 1.01 | locus YDR363W, strain ESC2, hits give low values 1.02 | locus YER002W, strain NOP16, hits give low values 1.01 | [2] 1.03 | [3] 1.02 | locus YMR307W, strain GAS1, hits give low values 0.998 | locus YNL175C, strain NOP13, hits give low values 1.01 | locus YNL197C, strain WHI3, hits give low values 1 | locus YNL224C, strain SQS1, hits give low values 1 | [4] 1.03 | locus YOR083W, strain WHI5 (second series), hits give low values 1 | [5] 1.05
